Screening results from PubChem.
Rows were chosen to be rich in hits. Some 19% of all compounds tested hit in one or more screens of this group.
Giardia killer = Giardia lamblia killing; Giardia lamblia trophozoite viability; activity change, % at 7.66 µM, hits read low; actives 0.15% (n = 340,000); in the data active = activity change below about -80%; inconclusive = between about -30% and that limit;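 note: parasites exposed to compound for two days anaerobically before the ATP read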
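Trophozoites 100 cells/well + cpd; 48 hrs, 37 deg C, anaerobic. ATPLite 1-Step added, 15-30 min RT, luminescence read (ATP-based viability).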
DT40 TDP1 CPT = growth inhibition of DT40 Tdp1-/-;hTDP1 cells with camptothecin (screen for TDP1 inhibitors). Potency, µM (titrated, usually from 46.2 µM), hits mostly inhibitors. actives 12% (n = 420,000). AID 686979. chicken DT40 Tdp1-/-;hTDP1 cells + 20 nM CPT, ATP luminescence, 48 h; note: nearly all actives have a fitted effect of over 55% in size
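Chicken DT40 Tdp1-/- cells stably complemented with human TDP1 were seeded at 400 cells/well in medium containing 20 nM camptothecin, exposed to pin-transferred compounds, and grown at 37 °C for at least 48 hr. Viability was read as ATP luminescence.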
TDP1 cell noCPT = qHTS for Inhibitors of human tyrosyl-DNA phosphodiesterase 1 (TDP1): qHTS in cells in absence of CPT; DT40 Tdp1-/- hTDP1 cells, no CPT, ATP luminescence, 48 h; Potency, µM (top dose mostly 46.2 µM), most hits filed as inhibitors; actives 15% (n = 420,000); AID 686978, 2013; note: nearly all actives have a fitted effect of over 55% in size
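DT40 Tdp1-/-;hTDP1 cells, no CPT (DMSO vehicle only), 400 cells/well; compounds pin-transferred; ≥48 hr, 37 °C; CellTiter-Glo 30 min RT dark, luminescence read.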
ELG1 DNA repair = inhibitors of ELG1-dependent DNA repair in HEK293T cells. HEK293T ELG1-luciferase reporter, luminescence, 16 h; DNA damage induced by 5-fluorouridine. Potency, µM (doses to about 46.1 µM), usual class: inhibitors. actives 2.3% (n = 330,000); note: nearly all actives have a fitted effect of over 55% in size
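Cells (2,000 per well) received 5-fluorouridine plus test compound or DMSO and were incubated 16 hr at 37 °C, 5% CO2. Luciferase activity was read by luminescence 30 min after ONE-Glo addition; signal suppression marked inhibition of damage-induced ELG1 function.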
IL1B secr inh = inhibitors of inflammasome signaling (IL-1 beta secretion) | THP-1 LPS/ATP IL-1B secretion, AlphaLISA, 16 h; stronger effect = lower value | activity change, % at 57.5 µM | actives 4.7% (n = 360,000) | AID 743279; in the data active = activity change below about -50%; inconclusive = mostly about -30% to -49%
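Secreted IL-1B measured by AlphaLISA bead assay after 16 h compound exposure of THP-1 cells; compounds (final up to 57.5 uM) added 1 h before LPS (250 ng/mL) and ATP (1.25 mM) stimulation; lower signal means less secretion.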
TDP1 inh = inhibitors of human tyrosyl-DNA phosphodiesterase TDP1 | Q9NUW8 | recombinant TDP1, AlphaScreen DNA substrate cleavage | Potency, µM (doses to about 130 µM), actives largely listed as inhibitors | actives 0.28% (n = 350,000); note: nearly all actives have a fitted effect of over 40% in size
Target sequence (Q9NUW8 whole entry, looked up): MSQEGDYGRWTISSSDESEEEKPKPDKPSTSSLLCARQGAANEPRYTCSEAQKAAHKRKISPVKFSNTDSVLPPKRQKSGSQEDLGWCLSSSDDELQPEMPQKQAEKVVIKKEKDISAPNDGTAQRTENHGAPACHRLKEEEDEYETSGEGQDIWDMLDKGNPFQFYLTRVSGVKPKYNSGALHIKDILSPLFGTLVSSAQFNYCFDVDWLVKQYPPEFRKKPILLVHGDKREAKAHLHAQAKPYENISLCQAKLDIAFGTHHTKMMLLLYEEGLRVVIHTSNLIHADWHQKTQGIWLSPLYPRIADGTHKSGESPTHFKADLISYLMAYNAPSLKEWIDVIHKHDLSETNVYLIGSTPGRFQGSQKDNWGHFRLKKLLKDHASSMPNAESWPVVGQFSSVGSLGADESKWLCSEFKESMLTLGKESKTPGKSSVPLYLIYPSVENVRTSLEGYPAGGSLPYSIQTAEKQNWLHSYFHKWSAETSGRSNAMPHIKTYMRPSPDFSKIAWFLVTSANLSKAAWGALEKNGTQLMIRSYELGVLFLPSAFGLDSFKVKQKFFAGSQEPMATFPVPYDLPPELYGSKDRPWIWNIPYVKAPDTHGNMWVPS
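Recombinant E. coli-expressed Tdp1 (1 nM) preincubated with compound 15 min at RT, then 5'-biotin/3'-phosphotyrosine-FITC DNA substrate (15 nM) added for 5 min. AlphaScreen beads (10 ug/ml) added, 10 min RT; tyrosine-FITC cleavage read as signal loss.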
Each line names hits and unclear results; the compound was inactive in the other large screens. Unless noted, calls come from the whole dose curve; as a rule, active = well fitted curve in the direction sought with a large enough effect; inconclusive = small, poorly fitted or top-dose-only effect, or another doubt; inactive = no such curve, though single readings can be large; an effect the other way counts as inactive or inconclusive.

O=C(c1ccc(CS(=O)Cc2cccc(Cl)c2)o1)N1CCN(c2ccc(F)cc2)CC1 (stereo not given)	DT40 TDP1 CPT inconclusive, TDP1 cell noCPT 16.4µM (no result: Giardia killer, ELG1 DNA repair, TDP1 inh)
Cc1[nH]nc2c1C(c1ccsc1C)C(C#N)=C(N)O2 (stereo not given)	DT40 TDP1 CPT inconclusive, ELG1 DNA repair inconclusive, IL1B secr inh inconclusive
CC(C)Oc1ccc(CNC(=O)c2ccc(Cn3c(=O)c4cccn4c4cccnc43)cc2)cc1	DT40 TDP1 CPT inconclusive, TDP1 cell noCPT 0.461µM (no result: Giardia killer, ELG1 DNA repair, IL1B secr inh)
CC(Oc1ccccc1)C(=O)Nc1ccc(C(=O)OCc2cc(=O)n3ccsc3n2)cc1 (stereo not given)	DT40 TDP1 CPT inconclusive, TDP1 cell noCPT inconclusive (no result: Giardia killer, ELG1 DNA repair, IL1B secr inh)
OC[C@H]1O[C@@H](O[C@@H]2OC=C[C@H]3[C@H](O)[C@@H]4O[C@]4(CO)[C@@H]23)[C@H](O)[C@@H](O)[C@@H]1O	none (no result: Giardia killer, DT40 TDP1 CPT, TDP1 cell noCPT, ELG1 DNA repair, IL1B secr inh)
COc1ccc(CN2C(=O)c3ccccc3C(/C=N\OCc3ccc(F)cc3)C2=O)cc1 (stereo not given)	DT40 TDP1 CPT inconclusive, TDP1 cell noCPT 8.2µM
C=CCn1c(O)c(N=NC(=O)CNC(=O)c2ccco2)c2ccccc21	DT40 TDP1 CPT 6.51µM, TDP1 cell noCPT 4.11µM
CCOC(=O)Cc1csc(NC(=O)c2ccc([N+](=O)[O-])cc2[N+](=O)[O-])n1	none
Cc1ccc(NC(=O)c2c(NC(=O)c3ccco3)sc3c2CCC(C(C)(C)C)C3)c(C)c1 (stereo not given)	none (no result: Giardia killer, ELG1 DNA repair, IL1B secr inh, TDP1 inh)
CC1(C)CC(=O)C2=C(C1)Nc1ccccc1NC2c1ccc([N+](=O)[O-])cc1 (stereo not given)	none (no result: ELG1 DNA repair, TDP1 inh)
CC(Oc1ccccc1)c1ccnc(N)n1 (stereo not given)	none
O=C(CCCn1c(=O)c2cccn2c2cccnc21)NCc1ccccc1Br	none (no result: Giardia killer, ELG1 DNA repair, IL1B secr inh)
O=C(O)CCCNc1cc(N2CCN(C3CCCCC3)CC2)c2noc3c2c1C(=O)c1ccccc1-3	none (no result: Giardia killer, ELG1 DNA repair, IL1B secr inh)
O=C(NCCc1ccc(Cl)cc1)c1ccc(Cn2c(=O)c3cccn3c3cccnc32)cc1	DT40 TDP1 CPT inconclusive, TDP1 cell noCPT 14.6µM (no result: Giardia killer, ELG1 DNA repair, IL1B secr inh)
O=C(N/N=C\c1ccc(CN(Cc2ccc(Cl)cc2)S(=O)(=O)c2ccccc2)o1)C(=O)Nc1ccc(F)cc1	DT40 TDP1 CPT inconclusive, TDP1 cell noCPT 14.6µM, IL1B secr inh inconclusive
O=C(NNC(=O)c1nn(-c2ccc(F)cc2)ccc1=O)c1ccccc1Cl	none
Cc1ccc([C@@H]2[C@@H]3C(=O)N(c4ccccc4)C(=O)[C@@H]3[C@]3(C)C(=O)N(Cc4ccc(-c5ccccc5)cc4)CC(=O)N23)o1	DT40 TDP1 CPT 18µM, TDP1 cell noCPT inconclusive (no result: TDP1 inh)
CNC(=S)N(Cc1cc2cc(C)ccc2n2nnnc12)CC(C)(C)CN(C)C	none (no result: TDP1 inh)
O=[N+]([O-])c1c(Nc2ccc(O)cc2)cc(Cl)c2nonc12	DT40 TDP1 CPT 1.3µM, TDP1 cell noCPT 1.3µM, ELG1 DNA repair inconclusive, IL1B secr inh -101 (no result: TDP1 inh)
Cc1ccc(C(=O)Nc2ccc(C(=O)N/N=C/c3ccccn3)cc2)cc1	TDP1 cell noCPT inconclusive
O=C(COC(=O)c1ccc(F)cc1F)Nc1cc(S(=O)(=O)N2CCOCC2)ccc1Cl	none
Cc1ccc(-c2csc(NC(=O)c3cccc(S(=O)(=O)N4CCN(C)CC4)c3)n2)cc1	DT40 TDP1 CPT inconclusive, TDP1 cell noCPT 18µM, ELG1 DNA repair inconclusive
CC(C)(C)OC(=O)C[C@@H]1C/C=C\C[C@H](CC(=O)N(CCO)Cc2ccccc2)C(=O)N[C@@H](Cc2c[nH]c3ccccc23)COC1=O	DT40 TDP1 CPT inconclusive, TDP1 cell noCPT inconclusive
C=CCNc1ncnc2c1ncn2[C@H]1CN(Cc2ccc(-c3ccccc3)cc2)C[C@@H](CO)O1	DT40 TDP1 CPT 16µM, TDP1 cell noCPT 23µM (no result: Giardia killer, ELG1 DNA repair, TDP1 inh)
Cc1ccc(-n2ncc(C(=O)NCc3ccco3)c2C2CCN(C(=O)OC(C)(C)C)CC2)cc1C	DT40 TDP1 CPT 16µM, TDP1 cell noCPT inconclusive (no result: Giardia killer, ELG1 DNA repair, IL1B secr inh)
N#Cc1c(Nc2cccc(F)c2)sc2c(O)cc(=O)[nH]c12	Giardia killer inconclusive
CCN(CC)CCNC(=O)c1ccc(NC(=O)c2cccc(S(=O)(=O)N3c4ccccc4CC3C)c2)cc1 (stereo not given)	DT40 TDP1 CPT inconclusive
O=C(CNC(=O)C1COc2ccccc2O1)N/N=C\c1cccc(O)c1 (stereo not given)	none
N#Cc1cc(-c2ccccc2)[nH]c1-c1nccc2ccccc12	DT40 TDP1 CPT inconclusive, TDP1 cell noCPT inconclusive, ELG1 DNA repair 9.2µM
COc1ccc(NC(=O)CC2C(=O)N(c3cccc(OC)c3)C(=O)N2Cc2cccnc2)cc1 (stereo not given)	DT40 TDP1 CPT inconclusive, TDP1 cell noCPT inconclusive (no result: Giardia killer, ELG1 DNA repair, IL1B secr inh)
